# “And” between values parts separate entries of the source, which are not always exact repeats. Equal entries are not always repeated. Inconclusive results are not listed. A call without a number means that no potency is given here. The source holds several records for some structures; these can differ, active in one and inactive in another. The source made the active and inactive calls. Unless noted, calls come from the whole dose curve.
# Key:
# [1] = Nuclear factor erythroid 2-related factor 2/antioxidant responsive element (Nrf2/ARE) small molecule agonists: qHTS cell viability counter screen in human keratinocytes (AID 1919968; active = well fitted curve in the direction sought with a large enough effect in the repeat runs; an effect the other way counts as inactive or inconclusive; note: nearly all actives have a fitted effect of over 55% in size; note: potency is the fitted concentration of half-maximal effect)
# Outline: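 HaCaT ARE reporter line, 1,500 cells/well; 5 h settle, 37 C/5% CO2; cpd in DMSO pinned; 23 h exposure; CellTiter-Fluor, 1 h; fluorescence.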
# [2] = G protein-coupled receptor (GPCR) small molecule agonists, calcium flux assay: HEK293 wild type cell line counter screen (AID 1920065)
# Outline: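 Kinetic fluorescence at Ex/Em 480/540, recorded every second over 3 min, served as the read-out after compound addition. Each compound was tested at 15 concentrations in triplicate on cells pre-loaded with calcium dye for 1 h.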
# [3] = p53 small molecule agonists, cell-based qHTS assay with human liver microsomes (AID 1963577);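 note: p53 response element beta-lactamase reporter cells with liver microsomes plus NADPH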
# Outline: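 p53RE-bla cells; 5 h settle, 37 C/5% CO2; cpd + HLM 0.5 mg/mL + NADPH 0.5 mg/mL (final); 16 h 37 C; LiveBLAzer 2 h RT dark; fluorescence readout.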
# [4] = p53 small molecule agonists, cell-based qHTS assay with rat liver microsomes (AID 1963578)
# Outline: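 Rat liver microsome activation: microsomes 0.5 mg/mL, NADPH 0.5 mg/mL final; p53RE-bla cells, 16 h 37 C; LiveBLAzer readout, 2 h RT dark.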
# [5] = p53 small molecule agonists, cell-based qHTS assay with human liver microsomes: qHTS cell viability counter screen (AID 1963579); note: nearly all actives have a fitted effect of over 45% in size; note: potency is the fitted concentration of half-maximal effect
# Outline: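 Luminescent CellTiter-Glo read-out, 30 min at room temperature, gauged cytotoxicity in p53RE-bla cells exposed 16 h at 37 C to DMSO-dissolved compounds with metabolic activation by human liver microsomes and NADPH, each 0.5 mg/mL final.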
# [6] = p53 small molecule agonists, cell-based qHTS assay with rat liver microsomes: qHTS cell viability counter screen (AID 1963580); note: nearly all actives have a fitted effect of over 45% in size; note: potency is the fitted concentration of half-maximal effect
# Outline: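 p53RE-bla HCT-116 cells were exposed 16 h at 37 C to compounds with rat liver microsomes (0.5 mg/mL) and NADPH (0.5 mg/mL). Viability was measured in the same wells as ATP content by CellTiter-Glo luminescence.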
# [7] = p53 small molecule agonists, cell-based qHTS assay: qHTS cell viability counter screen (AID 1963581); note: nearly all actives have a fitted effect of over 45% in size; note: potency is the fitted concentration of half-maximal effect
# Outline: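 HCT-116 p53RE-bla cells, 4,000/well, plated 5 h before compound pin transfer; 16 h at 37 C; bla substrate 2 h RT; then CellTiter-Glo, 30 min RT, luminescence.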
# [8] = p53 small molecule agonists, cell-based qHTS assay (AID 1963582; active = well fitted activation curve with a large enough effect in the signal ratio in the repeat runs, not every such curve was filed as active; the % refers to the signal ratio)
# Outline: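 Reporter line: p53RE-bla. Pre-incubation 5 h, 37 C, 5% CO2; compound (DMSO, pin tool) 16 h, 37 C; B/G FRET substrate 2 h RT; fluorescence intensity read.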
# [9] = target: 5-hydroxytryptamine receptor 2A (Homo sapiens) (UniProt P28223); assay: 5-hydroxytryptamine receptor 2A (HTR2A) small molecule antagonists, cell-based qHTS assay (AID 1963586); note: nearly all actives have a fitted effect of over 45% in size; note: potency is the fitted concentration of half-maximal effect
# Outline: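 Antagonist-mode intracellular calcium assay: DOI (4 nM) added after 5 min compound pre-incubation at room temperature to dye-loaded HTR2A-CHO cells. Fluorescence followed for 3 min, sampled every second.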
# [10] = target: 5-hydroxytryptamine receptor 2A (Homo sapiens) (UniProt P28223); assay: 5-hydroxytryptamine receptor 2A (HTR2A) small molecule agonists, cell-based qHTS assay (AID 1963587); note: nearly all actives have a fitted effect of over 30% in size
# Outline: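 CHO cells stably expressing human HTR2A, plated 18 h, loaded with calcium dye 1 h at 37 C. Agonist mode: compounds added and intracellular calcium fluorescence recorded kinetically for 2 min at 1 sec intervals.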
# [11] = target: Muscarinic acetylcholine receptor M1 (Homo sapiens) (UniProt P11229); assay: Cholinergic receptor muscarinic 1 (CHRM1) small molecule antagonists, cell-based qHTS assay (AID 1963588); note: nearly all actives have a fitted effect of over 40% in size
# Outline: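 CHRM1-CHO calcium-flux assay, antagonist mode. Cells were seeded 18 h, dye-loaded 1 h at 37 C and given compound for 5 min at RT, then acetylcholine was added at 50nM. FDSS fluorescence was read 3 min; 15 concentrations, three runs.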
# [12] = target: Muscarinic acetylcholine receptor M1 (Homo sapiens) (UniProt P11229); assay: Cholinergic receptor muscarinic 1 (CHRM1) small molecule agonists, cell-based qHTS assay (AID 1963589); note: nearly all actives have a fitted effect of over 35% in size
# Outline: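 Human M1 in stable CHO line; 18 h plating, 1 h dye load 37 C; cpd added (agonist mode); Ca2+ fluorescence kinetic read, 1 s intervals; 15 conc, 3 runs.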
# [13] = cAMP Responsive Elements (CRE) small molecule agonists, cell-based qHTS assay (AID 1963590)
# Outline: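 HEK 293T CRE-bla, 2,000 cells/well, 18 h preincubation 37 C/5% CO2; cpds (DMSO) pinned, 3 h; LiveBLAzer B/G FRET substrate, 2 h RT.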
# [14] = cAMP Responsive Elements (CRE) small molecule antagonists, cell-based qHTS assay (AID 1963591; active = well fitted inhibition curve with a large enough effect in the signal ratio in the repeat runs, not every such curve was filed as active; the % refers to the signal ratio)
# Outline: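 Beta-lactamase reporter read by FRET substrate (LiveBLAzer B/G) after 2 h at room temperature. CRE-bla HEK293T cells had received compound plus 0.25 uM (final) NKH477 for 3 h at 37 °C.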
# [15] = target: Beta-2 adrenergic receptor (Homo sapiens) (UniProt P07550); assay: Adrenergic beta2 receptor (ADRB2) small molecule antagonists, cell-based qHTS assay (AID 1963592); note: series mostly up to about 92 µM; nearly all actives have a fitted effect of over 50% in size
# Outline: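 Cells (CHO, stable ADRB2 overexpression) incubated 18-20hr at 37C; compounds added from DMSO; agonist mix (1nM isoproterenol, 100uM IBMX, 25uM Ro-20-1724) added; 0.5hr RT; d2-cAMP and anti-cAMP-cryptate added; 1hr RT; 665/615 nm read.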
# [16] = target: Beta-2 adrenergic receptor (Homo sapiens) (UniProt P07550); assay: Adrenergic beta2 receptor (ADRB2) small molecule agonists, cell-based qHTS assay (AID 1963593);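 note: CHO cells stably overexpressing human ADRB2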
# Outline: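 CHO cells stably over-expressing ADRB2 were plated overnight at 37C, then dosed with compounds plus a stimulation mix containing 100uM IBMX and 25uM Ro-20-1724 for 0.5hr at room temperature. cAMP was measured by HTRF competition, 1hr.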
# [17] = target: D(2) dopamine receptor (Homo sapiens) (UniProt P14416); assay: Dopamine D2 receptor (DRD2) small molecule agonists, cell-based qHTS assay (AID 1963594); note: nearly all actives have a fitted effect of over 35% in size
# Outline: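 HEK293 cells stably expressing human DRD2, pre-treated with PDE inhibitor Ro20-1724 (0.1 mM final) and compound 10 min at room temperature, then stimulated with NKH477 (200nM […]) for 30 min. cAMP read by HTRF (665/620 nm).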
# [18] = target: D(2) dopamine receptor (Homo sapiens) (UniProt P14416); assay: Dopamine D2 receptor (DRD2) small molecule antagonists, cell-based qHTS assay (AID 1963595; active = well fitted inhibition curve with a large enough effect in the signal ratio in the repeat runs, with a control signal flat; the % refers to the signal ratio; note: potency is the fitted concentration of half-maximal effect)
# Outline: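 Antagonist mode in DRD2-HEK293 cells: after compound addition with 0.1 mM Ro20-1724, cells received quinpirole (12 nM) and NKH477 (200 nM) for 30 min at room temperature; HTRF cAMP read after 1 h detection.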
# [19] = target: Gonadotropin-releasing hormone receptor (Homo sapiens) (UniProt P30968); assay: Human gonadotropin-releasing hormone receptor (GnRHR) small molecule agonists, calcium flux assay in GnRHR-HEK293 cells (AID 1920063); note: nearly all actives have a fitted effect of over 35% in size
# Outline: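 GnRHR-HEK293, 1500 cells/well, 18 h 37 C/5% CO2; Ca dye 1 h 37 C; cpd pinned (DMSO), agonist mode; kinetic FL 480/540, 3 min, 1 s reads; 15 conc, n=3.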
# [20] = target: KiSS-1 receptor (Homo sapiens) (UniProt Q969F8); assay: Human kisspeptin (KISS1R) small molecule agonists, calcium flux assay in KISS1R-HEK293 cells (AID 1920064; active = well fitted curve in the direction sought with a large enough effect in the repeat runs; an effect the other way counts as inactive or inconclusive)
# Outline: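 Stable human KISS1R HEK293 line; 18 h plating, 37 C/5% CO2; calcium dye 1 h 37 C; compound pin transfer; kinetic fluorescence Ex/Em 480/540, 3 min.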
# Gonadotropin-releasing hormone receptor (Homo sapiens), sequence (P30968 whole entry, looked up): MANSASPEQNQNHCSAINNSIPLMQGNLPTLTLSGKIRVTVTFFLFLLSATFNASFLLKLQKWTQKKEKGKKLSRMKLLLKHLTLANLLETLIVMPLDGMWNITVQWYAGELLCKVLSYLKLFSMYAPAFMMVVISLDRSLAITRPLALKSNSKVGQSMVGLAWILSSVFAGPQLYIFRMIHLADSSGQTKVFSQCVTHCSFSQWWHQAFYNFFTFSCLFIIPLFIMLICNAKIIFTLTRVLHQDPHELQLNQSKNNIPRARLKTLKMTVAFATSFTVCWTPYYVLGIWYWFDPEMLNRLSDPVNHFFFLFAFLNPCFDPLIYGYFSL
# D(2) dopamine receptor (Homo sapiens), sequence (P14416 whole entry, looked up): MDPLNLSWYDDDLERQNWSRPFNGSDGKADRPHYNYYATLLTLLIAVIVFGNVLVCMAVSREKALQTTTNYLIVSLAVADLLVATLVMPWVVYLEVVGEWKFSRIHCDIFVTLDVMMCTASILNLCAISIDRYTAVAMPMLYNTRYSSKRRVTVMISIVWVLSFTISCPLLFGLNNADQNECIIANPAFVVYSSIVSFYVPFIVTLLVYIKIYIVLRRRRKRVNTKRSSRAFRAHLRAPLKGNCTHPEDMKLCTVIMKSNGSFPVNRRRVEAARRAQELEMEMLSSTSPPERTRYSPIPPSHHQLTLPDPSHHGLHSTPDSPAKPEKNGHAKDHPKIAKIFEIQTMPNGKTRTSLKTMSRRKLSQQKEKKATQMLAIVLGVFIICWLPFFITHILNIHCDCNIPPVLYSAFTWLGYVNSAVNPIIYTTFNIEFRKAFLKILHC
# 5-hydroxytryptamine receptor 2A (Homo sapiens), sequence (P28223 whole entry, looked up): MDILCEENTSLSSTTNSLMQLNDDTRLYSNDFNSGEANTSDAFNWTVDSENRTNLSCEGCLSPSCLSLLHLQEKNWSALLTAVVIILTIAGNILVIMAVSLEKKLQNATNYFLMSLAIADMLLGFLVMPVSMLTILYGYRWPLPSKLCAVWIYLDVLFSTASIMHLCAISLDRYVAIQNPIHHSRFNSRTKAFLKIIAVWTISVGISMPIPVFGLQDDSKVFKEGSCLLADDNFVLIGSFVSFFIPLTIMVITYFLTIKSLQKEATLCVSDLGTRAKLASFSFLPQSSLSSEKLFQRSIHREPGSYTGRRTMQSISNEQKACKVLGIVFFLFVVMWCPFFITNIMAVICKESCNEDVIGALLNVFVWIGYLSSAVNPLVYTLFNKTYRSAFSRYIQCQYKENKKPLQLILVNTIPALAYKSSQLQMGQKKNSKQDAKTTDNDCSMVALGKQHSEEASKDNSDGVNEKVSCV
# Muscarinic acetylcholine receptor M1 (Homo sapiens), sequence (P11229 whole entry, looked up): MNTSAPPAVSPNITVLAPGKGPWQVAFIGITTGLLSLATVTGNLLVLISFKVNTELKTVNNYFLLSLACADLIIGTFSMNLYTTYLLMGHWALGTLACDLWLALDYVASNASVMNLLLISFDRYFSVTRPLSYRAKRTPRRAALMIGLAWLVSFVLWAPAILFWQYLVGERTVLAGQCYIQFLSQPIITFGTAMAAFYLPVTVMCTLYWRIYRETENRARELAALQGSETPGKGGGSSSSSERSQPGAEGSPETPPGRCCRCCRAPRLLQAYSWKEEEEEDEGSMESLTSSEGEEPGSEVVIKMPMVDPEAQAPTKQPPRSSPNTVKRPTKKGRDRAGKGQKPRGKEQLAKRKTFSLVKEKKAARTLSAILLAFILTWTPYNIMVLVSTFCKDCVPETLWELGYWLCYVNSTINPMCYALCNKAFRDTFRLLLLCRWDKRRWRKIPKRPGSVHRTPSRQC
# KiSS-1 receptor (Homo sapiens), sequence (Q969F8 whole entry, looked up): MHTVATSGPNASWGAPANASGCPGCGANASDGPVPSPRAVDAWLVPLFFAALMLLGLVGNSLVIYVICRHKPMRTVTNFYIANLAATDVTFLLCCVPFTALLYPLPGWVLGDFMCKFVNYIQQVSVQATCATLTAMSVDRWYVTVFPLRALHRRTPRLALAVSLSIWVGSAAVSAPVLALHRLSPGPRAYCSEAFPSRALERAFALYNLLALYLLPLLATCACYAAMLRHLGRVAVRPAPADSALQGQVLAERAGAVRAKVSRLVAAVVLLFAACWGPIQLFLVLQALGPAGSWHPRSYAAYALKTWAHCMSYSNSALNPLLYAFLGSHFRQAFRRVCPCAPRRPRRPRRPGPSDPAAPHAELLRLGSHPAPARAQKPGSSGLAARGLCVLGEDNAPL
# Beta-2 adrenergic receptor (Homo sapiens), sequence (P07550 whole entry, looked up): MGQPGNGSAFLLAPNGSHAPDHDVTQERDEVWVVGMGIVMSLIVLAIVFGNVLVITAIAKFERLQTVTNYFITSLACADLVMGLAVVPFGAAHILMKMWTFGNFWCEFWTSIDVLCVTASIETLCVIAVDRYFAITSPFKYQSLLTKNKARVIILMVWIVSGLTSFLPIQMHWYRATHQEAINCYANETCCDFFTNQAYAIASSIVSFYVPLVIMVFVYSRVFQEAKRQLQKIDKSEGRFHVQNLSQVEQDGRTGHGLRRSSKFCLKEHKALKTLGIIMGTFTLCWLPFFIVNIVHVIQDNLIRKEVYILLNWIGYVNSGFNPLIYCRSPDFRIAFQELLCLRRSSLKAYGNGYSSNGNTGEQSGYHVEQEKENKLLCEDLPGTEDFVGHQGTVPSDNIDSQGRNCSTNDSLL
SMILES,Potency [1],Potency [2],Potency [3],Potency [4],Potency [5],Potency [6],Potency [7],Potency [8],Potency [9],Potency [10],Potency [11],Potency [12],Potency [13],Potency [14],Potency [15],Potency [16],Potency [17],Potency [18],Potency [19],Potency [20]
C=C(C)C1CC=C(C)CC1 (stereo not given),inactive,inactive,inactive,inactive,inactive,inactive,inactive,inactive,inactive,inactive,inactive,inactive,inactive,inactive,inactive,inactive,inactive,inactive,,
O=Cc1ccccc1O,inactive,inactive,inactive,inactive,inactive,inactive,inactive,inactive,inactive,inactive,inactive,inactive,inactive,inactive,inactive,inactive,,inactive,inactive,inactive
C=CCOC(=O)CC(C)C,inactive,inactive,inactive,,inactive,inactive,inactive,inactive,inactive,inactive,inactive,,inactive,inactive,inactive,inactive,inactive,inactive,,inactive
CCCOC(=O)c1ccccc1,inactive,inactive,inactive,inactive,inactive,inactive,inactive,inactive,inactive,,inactive,inactive,inactive,inactive,inactive,,inactive,inactive,inactive,inactive
CC(O)CN(CCN(CC(C)O)CC(C)O)CC(C)O (stereo not given),inactive,inactive,,,inactive,inactive,inactive,inactive,inactive,inactive,inactive,inactive,inactive,inactive,inactive,inactive,inactive,inactive,,inactive
Brc1cc(Oc2cc(Br)c(Br)c(Br)c2Br)c(Br)c(Br)c1Br,inactive,inactive,inactive,inactive,20.5 µM (active) and inactive,inactive,inactive,inactive,inactive,inactive,inactive,inactive,inactive,inactive,inactive,inactive,inactive,inactive,inactive,inactive
COC(=O)/C=C\C(=O)OC,inactive,inactive,inactive,inactive,inactive,inactive,,inactive,inactive,,inactive,inactive,inactive,inactive,inactive,inactive,inactive,inactive,,inactive
O=C(OCc1ccccc1)c1ccccc1O,inactive,,inactive,inactive,inactive,inactive,,inactive,inactive,inactive,inactive,inactive,inactive,inactive,inactive,inactive,inactive,inactive,,inactive
CC1=CCC2CC1C2(C)C (stereo not given),inactive,inactive,,,inactive,inactive,inactive,,inactive,inactive,inactive,inactive,inactive,inactive,inactive,inactive,inactive,inactive,,inactive
CCO[Si](CCC#N)(OCC)OCC,inactive,inactive,,,inactive,inactive,inactive,,inactive,inactive,inactive,inactive,inactive,inactive,inactive,,inactive,inactive,,inactive
CCC(Cc1c(I)cc(I)c(N)c1I)C(=O)O (stereo not given),inactive,inactive,,inactive,inactive,inactive,inactive,inactive,inactive and 3.65 µM (active),inactive,inactive,inactive,inactive,inactive,inactive,inactive,inactive,inactive and 10.6 µM (active),,inactive
O=[N+]([O-])c1cc(C(F)(F)F)ccc1Cl,inactive,inactive,inactive,inactive,,inactive,,inactive,inactive,inactive,,,inactive,inactive,inactive,inactive,inactive,inactive,,inactive
C=CCCCCCCCCCC,inactive,inactive,inactive,inactive,inactive,inactive,inactive,inactive,,inactive,inactive,inactive,,inactive,,,inactive,inactive,,inactive
COC(=O)c1ccc(C=O)cc1,inactive,inactive,inactive,inactive,inactive,inactive,inactive,inactive,inactive,inactive,inactive,inactive,inactive,inactive,inactive,inactive,inactive,inactive,inactive,inactive
CCCCOC(=O)c1ccc(O)cc1,inactive,inactive,inactive,inactive,inactive,inactive,inactive,inactive,inactive,inactive,inactive,inactive,inactive,inactive,inactive,inactive,inactive,inactive,inactive,inactive
C=C(C)C(=O)OCC(CC)(COC(=O)C(=C)C)COC(=O)C(=C)C,inactive,,inactive,inactive,inactive,inactive,inactive,inactive,inactive,inactive,,,,,inactive,,,inactive,,inactive
CC(=O)O[C@]1(C(C)=O)CC[C@H]2[C@@H]3C[C@H](C)C4=CC(=O)CC[C@]4(C)[C@H]3CC[C@@]21C,inactive,inactive,,,inactive,inactive,inactive,inactive,,,,,,,inactive,inactive,inactive,inactive,,inactive
C=C(C)CC(C)(C)C,inactive,inactive,inactive,,inactive,inactive,,inactive,inactive,,inactive,inactive,inactive,inactive,inactive,,inactive,inactive,inactive,inactive
COc1ccccc1OCC(O)CO (stereo not given),inactive,inactive,inactive,inactive,inactive,,inactive,inactive,,,,,inactive,inactive,inactive,inactive,inactive,inactive,inactive,inactive
Cc1ccc(N)c([N+](=O)[O-])c1,inactive,inactive,,,inactive,inactive,inactive,,inactive,inactive,inactive,inactive,inactive,inactive,inactive,inactive,inactive,inactive,inactive,inactive
CNC[C@H](O)c1cccc(O)c1,inactive,inactive,inactive,inactive,inactive,inactive,,inactive,inactive,inactive,inactive,inactive,,,inactive,,inactive,61.1 µM (active) and 29.8 µM (active),inactive,inactive
C/C=C/C(=O)N(CC)c1ccccc1C,inactive,inactive,inactive,inactive,inactive,inactive,inactive,inactive,,,,,inactive,inactive,inactive,,inactive,,inactive,inactive
C/C=C/c1ccc(O)c(OC)c1,inactive,inactive,inactive,inactive,,inactive,inactive,inactive,,,,,inactive,inactive,inactive,inactive,inactive,inactive,inactive,inactive
CCCC[P+](CCCC)(CCCC)CCCC,inactive,inactive,inactive,inactive,inactive,,inactive,inactive,inactive,inactive,inactive,inactive,,,inactive,inactive,inactive,inactive,inactive,inactive
C=CCc1ccc(OC)c(OC)c1,inactive,inactive,inactive,inactive,inactive,inactive,,,inactive,inactive,inactive,inactive,inactive,inactive,inactive,,inactive,inactive,inactive,inactive
CCCCC(CC)COC(=O)c1ccc(C(=O)OCC(CC)CCCC)cc1 (stereo not given),inactive,inactive,,inactive,inactive,inactive,inactive,inactive,inactive,inactive,inactive,inactive,inactive,inactive,inactive,,inactive,inactive,inactive,inactive
O=c1ccc2ccccc2o1,inactive,,inactive,inactive,inactive,inactive,,inactive,,,,,inactive,inactive,inactive,inactive,inactive,inactive,,inactive
CC/C(=C(\c1ccccc1)c1ccc(OCCN(C)C)cc1)c1ccccc1,24.3 µM (active) [middle of 5 runs],inactive,inactive,inactive,,1.83 µM (active) and 28.8 µM (active) and inactive,inactive and 51.3 µM (active),,,,,,inactive,inactive,,,inactive,38.9 µM (active) and 61.1 µM (active),inactive,inactive
